Source: PubChem
NR5A2 inv ag – suppresses constitutive activity of human LRH-1. HEK293T StAR-luciferase reporter, LRH-1 transfected, 24 h. AID 602396. inhibition, % at 3.6 µM. O00482. 360,000 compounds, 0.13% hits;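 active = inhibition above the mean inhibition of all tested compounds plus 3 SD, cut at about 73% in these data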;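 also: 0% = DMSO wells and 100% = reporter-only cells lacking LRH-1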
NCOA3 inh – inhibitors of human steroid receptor coactivator 3 (SRC3); AID 588352; inhibition, % at 3.6 µM; HEK293 GAL4-SRC3 luciferase reporter, luminescence; Q9Y6Q9; 360,000 compounds, 0.17% hits;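 active = inhibition above a per-campaign cutoff, the mean of all compounds plus 3 SD, cut at about 60% in these data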;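 also: 0% = DMSO-treated cells and 100% = gossypol-treated cells at 36 µM; higher means less SRC3-driven luciferase light from the GAL4 reporter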
NCOA2 inhibitor – inhibits human steroid receptor coactivator 2; Q15596; HEK293 GAL4-SRC2 luciferase reporter, luminescence; inhibition, % at 9 µM; 370,000 compounds, 0.17% hits; AID 651957;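 active = inhibition above the mean inhibition of all tested compounds plus 3 SD, set per campaign, cut at about 52% in these data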;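 also: 0% = DMSO treated cells and 100% = cells given Gossypol at 36 µM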
SRC1 inh – human NCOA1 inhibition. HEK293 GAL4-SRC1 luciferase reporter, luminescence. inhibition, % at 3.6 µM. 360,000 compounds, 0.12% hits;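 active = inhibition above the campaign mean plus 3 SD, with each screening campaign given its own cutoff, cut at about 60% in these data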;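 also: 0% = DMSO treated cells and 100% = gossypol at 36 µM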
COUP-TFII inh – blocks human COUP-TFII nuclear receptor | HEK293T NGFI-A luciferase reporter, luminescence | inhibition, % at 8.6 µM | 370,000 compounds, 0.7% hits | AID 686940;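 active = inhibition above a per-plate cutoff, mean inhibition of test wells between control levels plus 3 SD, cut at about 38% in these data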;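 also: cells cotransfected with COUP-TFII expression vector driving the NGFI-A reporter; 0% = median of COUP-TF2 test wells and 100% = reporter-only cells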
Target sequence (P24468 whole entry, looked up): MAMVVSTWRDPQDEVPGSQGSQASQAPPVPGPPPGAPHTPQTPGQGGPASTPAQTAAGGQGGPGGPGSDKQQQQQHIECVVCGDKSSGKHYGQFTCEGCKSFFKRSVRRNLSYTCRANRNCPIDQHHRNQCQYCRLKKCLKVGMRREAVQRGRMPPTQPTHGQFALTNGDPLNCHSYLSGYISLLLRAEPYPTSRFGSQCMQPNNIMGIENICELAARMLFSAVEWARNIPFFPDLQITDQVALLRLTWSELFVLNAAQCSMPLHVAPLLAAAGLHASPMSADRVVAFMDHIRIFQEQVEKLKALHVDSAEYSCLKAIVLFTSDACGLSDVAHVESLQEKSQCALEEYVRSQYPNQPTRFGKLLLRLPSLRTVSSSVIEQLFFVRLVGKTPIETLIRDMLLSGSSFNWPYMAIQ
Efflux pump inh – antifungal efflux pump inhibition, Nile Red retention | 330,000 compounds, 0.44% hits | S. cerevisiae Candida pump triplex | inhibition, % at 10 µM;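 active = plate passing quality check with inhibition over a set limit, or well fluorescence over plate mean plus 4 SD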;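 also: Nile Red retained in pooled yeast measured as flow cytometry median fluorescence; 0% = buffer negative control and 100% = Enniatin B positive control; higher means more Nile Red kept so more efflux inhibition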
VP16 Luc counter – counter-screen for COUP-TFII antagonists: inhibitors of VP16. shares compounds with COUP-TFII inh. HEK293 Gal4-VP16 luciferase reporter, luminescence. inhibition, % at 8.5 µM. 2,500 compounds, 25% hits. AID 687007; in the data active = inhibition above about 13%
COUP-TFII conf – confirmation of human COUP-TFII (NR2F2) inhibitors; shares compounds with COUP-TFII inh; inhibition, % at 8.5 µM; 2,500 compounds, 45% hits; HEK293 NGFI-A luciferase reporter, luminescence; AID 687008;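 active = mean inhibition over three repeats above a set limit taken from the earlier primary screen, cut at about 38% in these data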;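 also: 100% = cells given the luciferase reporter alone without the COUP-TF2 vector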
An asterisk follows results filed as active; / = no result shown. Compounds with a hit are over-represented: about 1.2% of the library has one in this group of screens.

SMILES	NR5A2 inv ag	NCOA3 inh	NCOA2 inhibitor	SRC1 inh	COUP-TFII inh	Efflux pump inh	VP16 Luc counter	COUP-TFII conf
CCOC(=O)C1CCN(S(=O)(=O)c2ccc3c(c2)N(C(C)=O)CC(C)S3)CC1 (centres undefined)	14.2	24.7	13.8	16.4	48.7*	0.2	-3.8	24.6
COc1ccc(CCNc2ccc(N3C(=O)CC(C)C3=O)cc2[N+](=O)[O-])cc1OC (centres undefined)	35.7	21.2	29.4	8.3	55.4*	-0.1	-4.7	24.1
O=C(Nc1ccc(NC(=O)c2cccs2)cc1)c1cccs1	-75.7	-82.5	-74.8	-45.9	-39.1	-0.3	/	/
Cc1ccc(NC(=O)CSc2nnc(-c3cccs3)n2Cc2ccco2)cc1	1.6	5.7	4.5	-2.3	18.8	-0.2	/	/
OCCN(CCO)CC(O)COc1ccc(C23CC4CC(CC(C4)C2)C3)cc1 (centres undefined)	39.8	55.2	73.5*	41.7	87.1*	-0.1	62.5*	72.2*
Cc1[nH]c2ccccc2c1C(=O)COC(=O)c1ccc[n+]([O-])c1	5.2	1.0	8.5	7.8	-6.2	0.1	/	/
NS(=O)(=O)c1ccc(NC(=S)NC(=O)C2CCCC2)cc1	8.2	-5.1	-11.0	-9.9	0.2	-0.1	/	/
Cc1sc2ncnc(NCC(C)(C)N3CCOCC3)c2c1C	29.3	9.8	18.4	3.2	42.6*	0.3	4.1	44.1*
O=C(Nc1ccccc1O)c1ccc(NS(=O)(=O)c2cccc3cccnc23)cc1	-7.9	-20.4	-213.0	-28.6	39.8*	0.0	-43.4	38.1*
Nc1nc(N)nc(-c2cc([N+](=O)[O-])ccc2O)n1	5.0	-2.8	-15.8	11.6	12.2	-0.1	/	/
NC(=O)CCN1CCCCC1	21.0	15.1	-21.8	1.5	4.6	0.1	/	/
O=C(Nc1ccc(C2CC2(Cl)Cl)cc1)c1ccccc1Br (centres undefined)	-28.1	-18.3	-20.9	-26.7	-30.5	0.3	/	/
Cc1nc(-c2ccc(NC(=O)c3ccco3)cc2)cs1	-41.0	-2.5	42.9	-26.8	41.0*	0.1	-3.8	-4.2
O=C(C(=Cc1ccccc1)CN1CCCCC1)c1ccccc1	77.3*	-7.6	22.3	18.4	51.6*	/	72.3*	95.2*
Cc1cn([C@H]2C[C@H](O)[C@@H](CNC=O)O2)c(=O)[nH]c1=O	2.5	-12.5	-17.4	1.7	-7.2	/	/	/
COc1ccc(N(C)S(=O)(=O)c2cccc(C(=O)Nc3nc4ccccc4[nH]3)c2)cc1	-21.6	10.4	9.7	4.9	-9.6	-0.1	/	/
COc1ccc(C(=O)NNC(=O)Nc2ccc(C)cc2)cc1	-15.3	5.7	-7.1	2.7	-16.1	-0.1	/	/
CN(C)S(=O)(=O)c1cccc(CSCc2cccc(S(=O)(=O)N(C)C)c2)c1	41.8	33.6	0.6	31.7	56.8*	0.1	7.2	56.1*
CCC(Sc1nc2ccsc2c(=O)n1Cc1ccc(C(=O)O)cc1)C(=O)Nc1cc(Cl)ccc1C (centres undefined)	6.7	-14.7	-17.6	-8.8	-12.3	/	/	/
COc1c(C(CC(C)C)OC(C)=O)ccc2c1C(=O)OCc1cc(C)cc(O)c1O2 (centres undefined)	11.8	15.9	11.5	12.4	49.4*	0.2	0.4	7.8
COc1ccc(C(=O)C2CCN(C(=S)NCCc3ccc(OC)c(OC)c3)CC2)cc1	0.8	21.4	-11.1	10.6	44.0*	0.1	8.0	17.8
CC[C@@H](C(=O)[C@@H](C)[C@@H](O)[C@H](C)CCc1ccc(C)c(O)c1C(=O)O)[C@H]1O[C@](CC)([C@H]2CC[C@](O)(CC)[C@H](C)O2)C[C@@H]1C	51.6	53.2	8.7	-0.9	-39.2	0.2	/	/
CN(C)S(=O)(=O)Oc1cccc(C(=O)Nc2ccc(Cl)cc2)c1	-86.2	-36.5	-30.8	-40.3	44.8*	-0.1	-187.4	-12.2
O=C1NC(=O)C2(CCc3ccccc32)N1 (centres undefined)	1.6	13.8	14.7	-2.8	2.3	-0.1	/	/
